Experimental findings from ChEMBL document CHEMBL1961873, “Compounds: GSK PKIS; Assays: Nanosyn kinase panel” (2012) are described below.

Assay [1] deals with Rho-associated protein kinase 1 (Homo sapiens) (UniProt Q13464). To be noted: at 1 µM.
In assay [2] the target is Rho-associated protein kinase 2 (Homo sapiens) (UniProt O75116). To be noted: at 0.1 µM.
Assay [3] shares this target. To be noted: at 1 µM.
In assay [4] the target is Ribosomal protein S6 kinase alpha-1 (Homo sapiens) (UniProt Q15418). To be noted: at 0.1 µM.
For assay [5] the target is unchanged. To be noted: at 1 µM.
Assay [6] addresses Ribosomal protein S6 kinase alpha-3 (Homo sapiens) (UniProt P51812). To be noted: at 0.1 µM.
The target is the same in assay [7]. To be noted: at 1 µM.
The target of assay [8] is Ribosomal protein S6 kinase alpha-2 (Homo sapiens) (UniProt Q15349). To be noted: at 0.1 µM.
The target is the same in assay [9]. To be noted: at 1 µM.
Assay [10] addresses Ribosomal protein S6 kinase alpha-6 (Homo sapiens) (UniProt Q9UK32). To be noted: at 0.1 µM.

Chain of Ribosomal protein S6 kinase alpha-3 (Homo sapiens) (P51812 whole entry): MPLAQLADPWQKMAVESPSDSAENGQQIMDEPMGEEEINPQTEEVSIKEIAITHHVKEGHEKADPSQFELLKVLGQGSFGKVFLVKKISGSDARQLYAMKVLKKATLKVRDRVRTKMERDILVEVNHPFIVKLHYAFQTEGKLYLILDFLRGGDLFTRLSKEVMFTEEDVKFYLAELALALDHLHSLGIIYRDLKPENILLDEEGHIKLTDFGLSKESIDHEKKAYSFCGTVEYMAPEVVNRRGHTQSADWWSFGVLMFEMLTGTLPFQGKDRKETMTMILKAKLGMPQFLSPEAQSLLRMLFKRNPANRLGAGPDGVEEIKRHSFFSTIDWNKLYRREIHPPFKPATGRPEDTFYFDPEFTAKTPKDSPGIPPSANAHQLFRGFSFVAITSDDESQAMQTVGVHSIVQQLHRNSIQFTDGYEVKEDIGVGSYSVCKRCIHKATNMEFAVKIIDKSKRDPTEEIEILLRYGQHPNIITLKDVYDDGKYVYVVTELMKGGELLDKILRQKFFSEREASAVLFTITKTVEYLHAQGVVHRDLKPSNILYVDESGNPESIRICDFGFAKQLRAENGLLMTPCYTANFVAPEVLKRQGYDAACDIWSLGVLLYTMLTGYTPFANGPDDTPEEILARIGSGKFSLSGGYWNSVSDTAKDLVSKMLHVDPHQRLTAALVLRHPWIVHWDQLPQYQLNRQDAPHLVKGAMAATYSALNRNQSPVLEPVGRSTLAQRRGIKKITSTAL
Chain of Rho-associated protein kinase 1 (Homo sapiens) (Q13464 2-1354 limits assumed): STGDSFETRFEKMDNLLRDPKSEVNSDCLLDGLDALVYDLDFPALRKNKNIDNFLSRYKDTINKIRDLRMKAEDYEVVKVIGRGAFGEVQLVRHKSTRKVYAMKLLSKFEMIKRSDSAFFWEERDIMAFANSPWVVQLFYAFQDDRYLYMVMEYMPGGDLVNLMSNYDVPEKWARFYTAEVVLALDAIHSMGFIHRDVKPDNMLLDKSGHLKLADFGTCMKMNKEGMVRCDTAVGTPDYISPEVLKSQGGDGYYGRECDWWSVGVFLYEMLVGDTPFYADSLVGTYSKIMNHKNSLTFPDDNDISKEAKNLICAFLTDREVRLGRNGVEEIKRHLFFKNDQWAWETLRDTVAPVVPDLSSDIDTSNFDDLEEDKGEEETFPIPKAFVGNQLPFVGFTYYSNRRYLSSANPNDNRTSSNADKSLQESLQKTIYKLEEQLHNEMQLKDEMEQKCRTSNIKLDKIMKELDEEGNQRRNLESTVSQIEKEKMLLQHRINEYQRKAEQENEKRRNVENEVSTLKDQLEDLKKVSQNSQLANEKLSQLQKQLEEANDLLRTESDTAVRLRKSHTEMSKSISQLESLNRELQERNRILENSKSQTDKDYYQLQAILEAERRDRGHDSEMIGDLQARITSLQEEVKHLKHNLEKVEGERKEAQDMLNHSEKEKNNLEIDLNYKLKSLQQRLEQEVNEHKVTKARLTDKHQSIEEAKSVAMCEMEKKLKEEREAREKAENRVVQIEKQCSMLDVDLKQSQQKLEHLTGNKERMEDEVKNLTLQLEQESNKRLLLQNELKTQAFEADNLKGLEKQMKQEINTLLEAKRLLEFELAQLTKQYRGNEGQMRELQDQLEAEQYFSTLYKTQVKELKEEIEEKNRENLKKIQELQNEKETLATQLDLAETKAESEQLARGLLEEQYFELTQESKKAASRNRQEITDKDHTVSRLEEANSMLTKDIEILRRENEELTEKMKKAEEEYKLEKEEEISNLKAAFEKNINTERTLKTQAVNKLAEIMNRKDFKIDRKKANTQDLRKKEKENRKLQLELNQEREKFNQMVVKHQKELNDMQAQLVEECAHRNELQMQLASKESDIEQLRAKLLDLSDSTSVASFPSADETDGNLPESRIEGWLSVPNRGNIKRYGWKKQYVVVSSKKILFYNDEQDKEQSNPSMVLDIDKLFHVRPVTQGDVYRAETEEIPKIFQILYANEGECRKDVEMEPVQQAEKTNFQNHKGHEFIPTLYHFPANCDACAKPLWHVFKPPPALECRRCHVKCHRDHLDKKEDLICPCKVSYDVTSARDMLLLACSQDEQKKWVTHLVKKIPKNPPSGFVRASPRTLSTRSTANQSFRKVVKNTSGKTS
Chain of Ribosomal protein S6 kinase alpha-6 (Homo sapiens) (Q9UK32 whole entry): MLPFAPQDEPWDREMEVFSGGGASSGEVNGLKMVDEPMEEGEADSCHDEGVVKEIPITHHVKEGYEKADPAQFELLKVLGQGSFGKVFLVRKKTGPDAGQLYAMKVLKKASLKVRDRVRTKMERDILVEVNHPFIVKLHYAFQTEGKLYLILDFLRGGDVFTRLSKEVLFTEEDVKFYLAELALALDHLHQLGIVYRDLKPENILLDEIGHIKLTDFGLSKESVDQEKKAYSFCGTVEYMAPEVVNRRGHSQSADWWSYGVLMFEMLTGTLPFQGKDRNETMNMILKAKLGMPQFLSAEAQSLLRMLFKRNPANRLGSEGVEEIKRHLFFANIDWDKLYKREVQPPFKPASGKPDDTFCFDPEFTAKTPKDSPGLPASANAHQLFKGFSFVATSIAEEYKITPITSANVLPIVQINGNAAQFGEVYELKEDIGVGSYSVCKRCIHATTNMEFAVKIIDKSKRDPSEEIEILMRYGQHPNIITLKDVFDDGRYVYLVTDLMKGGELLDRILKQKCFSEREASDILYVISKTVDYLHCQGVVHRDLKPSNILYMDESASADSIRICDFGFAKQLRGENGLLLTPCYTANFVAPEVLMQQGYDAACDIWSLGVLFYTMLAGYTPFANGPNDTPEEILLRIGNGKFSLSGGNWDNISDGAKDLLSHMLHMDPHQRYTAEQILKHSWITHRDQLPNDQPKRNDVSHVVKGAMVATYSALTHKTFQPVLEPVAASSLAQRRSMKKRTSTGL
Chain of Rho-associated protein kinase 2 (Homo sapiens) (O75116 whole entry, looked up): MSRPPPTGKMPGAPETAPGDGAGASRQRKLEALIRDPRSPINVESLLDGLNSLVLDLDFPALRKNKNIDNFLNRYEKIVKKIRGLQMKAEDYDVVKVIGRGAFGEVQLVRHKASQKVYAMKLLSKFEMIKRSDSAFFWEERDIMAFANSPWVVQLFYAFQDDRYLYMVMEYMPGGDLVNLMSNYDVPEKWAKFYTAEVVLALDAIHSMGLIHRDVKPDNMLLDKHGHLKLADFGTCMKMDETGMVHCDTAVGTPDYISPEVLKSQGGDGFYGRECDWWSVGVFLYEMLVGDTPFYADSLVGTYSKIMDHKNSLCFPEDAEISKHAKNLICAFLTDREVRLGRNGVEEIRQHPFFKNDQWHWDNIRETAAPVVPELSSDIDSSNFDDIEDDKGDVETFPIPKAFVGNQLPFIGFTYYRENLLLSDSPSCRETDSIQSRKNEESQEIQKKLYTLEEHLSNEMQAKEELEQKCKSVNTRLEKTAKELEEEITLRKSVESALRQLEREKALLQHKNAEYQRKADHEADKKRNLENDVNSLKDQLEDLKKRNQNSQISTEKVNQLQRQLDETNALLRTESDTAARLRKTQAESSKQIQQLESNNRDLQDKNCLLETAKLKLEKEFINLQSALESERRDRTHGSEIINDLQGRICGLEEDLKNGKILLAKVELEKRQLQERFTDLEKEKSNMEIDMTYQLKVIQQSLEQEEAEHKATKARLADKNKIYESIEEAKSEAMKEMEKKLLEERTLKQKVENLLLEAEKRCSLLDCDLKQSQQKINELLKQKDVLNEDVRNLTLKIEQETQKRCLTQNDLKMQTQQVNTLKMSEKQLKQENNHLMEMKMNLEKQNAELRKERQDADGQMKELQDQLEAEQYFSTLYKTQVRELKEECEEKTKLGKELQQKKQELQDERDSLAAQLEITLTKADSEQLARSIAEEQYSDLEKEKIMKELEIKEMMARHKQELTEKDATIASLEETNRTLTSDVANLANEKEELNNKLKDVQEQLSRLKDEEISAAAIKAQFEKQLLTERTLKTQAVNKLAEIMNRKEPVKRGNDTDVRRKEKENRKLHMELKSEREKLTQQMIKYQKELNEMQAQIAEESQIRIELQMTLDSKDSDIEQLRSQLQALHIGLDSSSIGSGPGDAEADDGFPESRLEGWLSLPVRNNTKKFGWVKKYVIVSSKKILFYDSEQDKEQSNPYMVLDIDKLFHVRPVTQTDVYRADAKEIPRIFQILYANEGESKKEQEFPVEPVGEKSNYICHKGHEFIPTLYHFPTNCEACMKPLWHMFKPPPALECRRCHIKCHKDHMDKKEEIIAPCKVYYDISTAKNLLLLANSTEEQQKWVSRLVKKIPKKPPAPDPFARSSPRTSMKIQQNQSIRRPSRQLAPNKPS
Chain of Ribosomal protein S6 kinase alpha-1 (Homo sapiens) (Q15418 whole entry): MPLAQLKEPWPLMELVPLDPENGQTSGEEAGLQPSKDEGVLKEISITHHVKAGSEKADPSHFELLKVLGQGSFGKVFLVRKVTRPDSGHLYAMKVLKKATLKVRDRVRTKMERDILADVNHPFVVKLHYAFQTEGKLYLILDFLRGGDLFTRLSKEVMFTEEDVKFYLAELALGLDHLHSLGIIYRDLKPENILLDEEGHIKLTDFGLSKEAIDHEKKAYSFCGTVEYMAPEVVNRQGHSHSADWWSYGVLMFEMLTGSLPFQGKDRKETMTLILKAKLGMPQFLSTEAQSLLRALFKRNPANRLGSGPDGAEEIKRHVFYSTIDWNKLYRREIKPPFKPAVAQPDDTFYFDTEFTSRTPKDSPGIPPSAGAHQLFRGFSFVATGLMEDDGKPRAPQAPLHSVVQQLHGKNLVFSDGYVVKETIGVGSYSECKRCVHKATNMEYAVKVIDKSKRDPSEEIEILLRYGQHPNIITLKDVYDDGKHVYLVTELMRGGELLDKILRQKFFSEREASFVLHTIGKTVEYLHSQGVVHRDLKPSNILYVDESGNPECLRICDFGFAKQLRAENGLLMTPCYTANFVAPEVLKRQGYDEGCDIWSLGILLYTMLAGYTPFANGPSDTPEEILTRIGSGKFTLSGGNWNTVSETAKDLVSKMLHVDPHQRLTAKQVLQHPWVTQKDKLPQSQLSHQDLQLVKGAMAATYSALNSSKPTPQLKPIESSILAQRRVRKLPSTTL

In the case of `COc1cccc(-n2ncc3c(N/N=C/c4ccncc4)ncnc32)c1`, the inhibition in assay [1] was 9.67%; in [2] it was 4.97%; in assay [3], 19.4%; in assay [4], 3.51%; in assay [5] it was 7.17%; in assay [6], 1.43%. Moreover, the inhibition was 4.26% in assay [7], 2.35% in assay [8], 4.92% in [9] and 2.25% in [10].
`Cc1cc(-c2ccco2)cc(C)c1/C=C/c1cncc(-c2nn[nH]n2)c1`: the inhibition in assay [1] worked out at 1.58%; in assay [2] it was 0.76%; in [3], 1.41%; in assay [4] it was 0.75%; in [5], 1.35%; in [6] it was 0.67%. Further, the inhibition in assay [7] is 0.7%; in [8], 1.44%; in [9], 0.92%; in assay [10] it was -0.24%.
On to `CCn1c(-c2nonc2N)nc2c(C#CC(C)(C)O)nc(O[C@@H](CN)c3ccccc3)cc21`, for which the inhibition in assay [1] was 51.7%; in [2], 11.5%; in assay [3] it was 59.4%; in [4], 19.1%; in assay [5], 71.6%; in assay [6] it was 18%. Also, the inhibition in assay [7] was found to be 69.5%; in assay [8] it was 15.4%; in [9] it was 69.9%; in assay [10] it was 4.01%.
As to `COc1cc(C=NNc2ncnc3c2cnn3Cc2ccccc2)ccc1O`, the inhibition was 5.87% in assay [1]; -0.21% in assay [2]; 1.36% in assay [3]; 1.68% in [4]; 3.82% in assay [5]; 1.86% in assay [6]. Moreover, the inhibition in assay [7] was 3.94%; in assay [8], -0.6%; in assay [9] it was 1.82%; in [10], -1.29%.
For the molecule `Nc1nonc1-c1nc2cnccc2n1C1CCCCC1`, the inhibition in [1] was 78.4%; in assay [2], 42.4%; in [3] it was 83.4%; in assay [4], 52.1%; in assay [5], 86.4%; in [6], 40.9%. The inhibition in [7] amounted to 81.4%; in [8], 70%; in [9], 92.6%; in [10] it was 6.78%.
As for `CCn1c(-c2nonc2N)nc2c(C#CC(C)(C)O)ncc(OC[C@@H]3CCCN3)c21`, the inhibition was 12.4% in [1]; -0.51% in assay [2]; 10% in assay [3]; -0.68% in assay [4]; 23.3% in assay [5]; 3.35% in [6]. Besides, the inhibition in assay [7] is 24.9%; in [8], 2.02%; in assay [9], 13.3%; in assay [10], -0.15%.
As for `NS(=O)(=O)c1ccc(-c2ccc3c(NC(=O)C4CC4)n[nH]c3c2)cc1`, the inhibition in [1] came out at 2.34%; in assay [2], 0.8%; in assay [3], 1.01%; in assay [4] it was 1.47%; in assay [5], 0.59%; in assay [6] it was 0.4%. For the same molecule, the inhibition in assay [7] came to 1.28%; in assay [8] it was 0.45%; in [9], 2.46%; in assay [10] it was 1.52%.
`COc1cccc(COc2cc(-n3cnc4ccccc43)sc2C(N)=O)c1`: the inhibition is -0.3% in assay [1]; -0.06% in [2]; 0.84% in assay [3]; 0.37% in assay [4]; 0.21% in assay [5]; 0.89% in assay [6]. The inhibition was -1.45% in assay [7], -0.15% in [8], 1.4% in [9] and 1.09% in assay [10].
On to `NS(=O)(=O)c1ccc(N/C=C2\C(=O)Nc3ccc4ncsc4c32)cc1`, for which the inhibition was found to be 33% in assay [1]; 12% in assay [2]; 47.5% in [3]; 4.22% in [4]; 31.3% in assay [5]; 6.13% in assay [6]. The inhibition worked out at 36% in [7], 16.5% in assay [8], 66.1% in assay [9] and 12.6% in assay [10].
In the case of `CCn1c(-c2nonc2N)nc2c(C#CCN)ncc(OCCCN)c21`, the inhibition was found to be 48.7% in assay [1]; 10.6% in assay [2]; 53.7% in assay [3]; 20.1% in assay [4]; 68.3% in assay [5]; 24.4% in assay [6]. In addition, the inhibition in assay [7] stood at 72.9%; in [8], 7.65%; in assay [9], 48.5%; in assay [10], 1.06%.
Turning to `NC(=O)c1sc(-n2cnc3cc(C(F)(F)F)ccc32)cc1OCc1ccccc1Br`, the inhibition in assay [1] was determined as 0.79%; in assay [2], 0.92%; in [3], 1.05%; in [4] it was 1.6%; in [5], 2.97%; in assay [6], 3.26%. The inhibition was determined as 3.31% in assay [7], 2.33% in assay [8], 1.83% in assay [9] and 1.36% in assay [10].
Take `Fc1ccc(-c2ncn(C3CCNCC3)c2-c2ccnc(Oc3ccccc3)n2)cc1`: the inhibition was 1.62% in assay [1]; -0.24% in assay [2]; 0.28% in assay [3]; -0.66% in assay [4]; -0.32% in assay [5]; -1.31% in assay [6]. The inhibition in assay [7] was -1.67%; in [8] it was 1.35%; in assay [9] it was 0.51%; in assay [10] it was -0.22%.
Consider `COc1cc2c(cc1Nc1nc(Nc3ccsc3C(N)=O)c3cc[nH]c3n1)N(C(=O)CN(C)C)CCC2`, for which the inhibition in assay [1] was 26.1%; in assay [2], 3.13%; in [3], 23.2%; in assay [4] it was 7.13%; in [5], 34.8%; in assay [6] it was -6.28%. Also, the inhibition is -1.3% in [7], 0.29% in [8], 7.85% in assay [9] and 0.38% in assay [10].
`CCn1c(-c2nonc2N)nc2c(C#CC(C)(C)O)ncc(OCC3CCNCC3)c21`: the inhibition in assay [1] amounted to 13.7%; in assay [2], 6.21%; in assay [3], 27.5%; in assay [4], 4.34%; in assay [5], 19.9%; in [6], 4.16%. For the same molecule, the inhibition in [7] amounted to 19%; in [8], 2.47%; in [9], 7.78%; in assay [10], 2.29%.
